# DT40 TDP1 CPT = qHTS for Inhibitors of human tyrosyl-DNA phosphodiesterase 1 (TDP1): qHTS in cells in presence of CPT. hit rate 12% among 420,000. chicken DT40 Tdp1-/-;hTDP1 cells + 20 nM CPT, ATP luminescence, 48 h. Potency, µM (titrated, usually from 46.2 µM), most hits filed as inhibitors; note: nearly all actives have a fitted effect of over 55% in size
#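 Cell growth measured by CellTiter-Glo luminescence after a minimum 48 h, 37 C compound exposure with 20 nM CPT in Tdp1-knockout DT40 cells stably expressing hTDP1, seeded 400/well; qHTS titration format.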
# RORg inh = qHTS for inhibitors of ROR gamma transcriptional activity; Potency, µM (titrated, usually from 53.6 µM), hits mostly inhibitors; Drosophila S2 Gal4-RORgamma UAS-luciferase reporter, 20 h; AID 2551, 2010; Nuclear receptor ROR-gamma (Mus musculus), P51450; hit rate 5.4% among 310,000; note: nearly all actives have a fitted effect of over 60% in size
# Target sequence (P51450 whole entry, looked up, the tested form may be a part): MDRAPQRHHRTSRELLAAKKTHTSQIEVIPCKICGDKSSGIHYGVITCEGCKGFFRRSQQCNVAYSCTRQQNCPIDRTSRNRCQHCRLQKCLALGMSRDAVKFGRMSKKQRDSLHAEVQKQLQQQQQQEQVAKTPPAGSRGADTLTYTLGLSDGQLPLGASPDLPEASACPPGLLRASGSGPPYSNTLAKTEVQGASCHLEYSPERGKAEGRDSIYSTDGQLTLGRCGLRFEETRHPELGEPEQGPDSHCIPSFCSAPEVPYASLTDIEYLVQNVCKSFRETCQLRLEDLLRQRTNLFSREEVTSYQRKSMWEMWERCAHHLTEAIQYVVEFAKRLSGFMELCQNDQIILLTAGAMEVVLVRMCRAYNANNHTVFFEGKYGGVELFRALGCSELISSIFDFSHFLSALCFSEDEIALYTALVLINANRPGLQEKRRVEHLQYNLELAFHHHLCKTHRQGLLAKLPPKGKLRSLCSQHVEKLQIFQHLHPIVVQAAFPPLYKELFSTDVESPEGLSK
#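 ROR gamma transcriptional activity was tracked as Gal4-UAS luciferase output in stably transfected Drosophila Schneider cells, with compound added 1 hr before 700 uM copper sulfate induction and a 20 hr ambient-temperature incubation.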
# Gal4-VP16 FLuc = VP16 counterscreen qHTS for inhibitors of ROR gamma transcriptional activity; Potency, µM (highest dose often 53.6 µM), actives largely listed as inhibitors; hit rate 3.5% among 310,000; Drosophila S2 Gal4-VP16 UAS-luciferase, luminescence, 20 h;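 note: Gal4-VP16 expression switched on by copper sulfate through the metallothionein promoter; nearly all actives have a fitted effect of over 50% in size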
# ELG1 DNA repair = qHTS screen for small molecules that inhibit ELG1-dependent DNA repair in human embryonic kidney (HEK293T) cells expressing luciferase-tagged ELG1; AID 504467, 2011; hit rate 2.3% among 330,000; HEK293T ELG1-luciferase reporter, luminescence, 16 h; DNA damage induced by 5-fluorouridine; Potency, µM (highest dose often 46.1 µM), most hits filed as inhibitors; note: nearly all actives have a fitted effect of over 55% in size
#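 Cells (2,000 per well) received 5-fluorouridine plus test compound or DMSO and were incubated 16 hr at 37 °C, 5% CO2. Luciferase activity was read by luminescence 30 min after ONE-Glo addition; signal suppression marked inhibition of damage-induced ELG1 function.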
# TDP1 cell noCPT = qHTS for Inhibitors of human tyrosyl-DNA phosphodiesterase 1 (TDP1): qHTS in cells in absence of CPT; DT40 Tdp1-/- hTDP1 cells, no CPT, ATP luminescence, 48 h; AID 686978, 2013; Potency, µM (titrated, usually from 46.2 µM), actives largely listed as inhibitors; hit rate 15% among 420,000; note: nearly all actives have a fitted effect of over 55% in size
#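 No-CPT arm: Tdp1-/-;hTDP1 DT40 cells (400/well) plus compounds, incubated ≥48 hr at 37 °C. Readout CellTiter-Glo luminescence.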
# IL1B secr inh = qHTS for Inhibitors of Inflammasome Signaling: IL-1-beta AlphaLISA Primary Screen; THP-1 LPS/ATP IL-1B secretion, AlphaLISA, 16 h; stronger effect = lower value; hit rate 4.7% among 360,000; activity change, % at 57.5 µM; in the data active = activity change below about -50%; inconclusive = mostly about -30% to -49%
#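 THP-1 cells pretreated 1 hr with compounds (up to 57.5 uM final), then stimulated with LPS (250 ng/mL final) plus ATP (1.25 mM final); secreted IL-1B measured by AlphaLISA after 16 hr, decreased signal indicating inhibition.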
# Hits are given with their value; n = inactive; u = inconclusive; x = not tested or not shown; [ ] = dose if it differs, or a comment. Only some compounds are listed: those with a hit (about 21% of all), similar ones and a draw of the others. Unless noted, calls come from the whole dose curve; as a rule, active = well fitted curve in the direction sought with a large enough effect; inconclusive = small, poorly fitted or top-dose-only effect, or another doubt; inactive = no such curve, though single readings can be large; an effect the other way counts as inactive or inconclusive.
SMILES,DT40 TDP1 CPT,RORg inh,Gal4-VP16 FLuc,ELG1 DNA repair,TDP1 cell noCPT,IL1B secr inh
CCC(=O)NC(=S)Nc1cccc(NC(=O)CC)c1,n,n,n,n,n,n
COc1cc(OC)c(NC(=O)N2CCc3c(sc4c3CCCC4)C2c2ccccc2)cc1Cl (stereo unspecified),u,x,x,x,20.6µM,x
COc1c(C)cc(Br)cc1C(=O)Nc1ccc(C)cc1[N+](=O)[O-],u,n,n,u,13µM,n
Cc1ccc(-c2cn3c(n2)sc2cc(C(=O)NC4CCCc5ccccc54)ccc23)cc1 (stereo unspecified),13µM,x,x,x,13µM,x
C[C@H](CO)N1C[C@H](C)[C@H](CN(C)S(=O)(=O)c2ccc(Cl)cc2)OCc2cnnn2CCCC1=O,u,x,x,x,u,n
O=C(NNC(=O)c1cccc2ccccc12)c1cccc(Cl)c1,n,x,x,x,n,n
COc1ccc([C@H]2CN(c3ccc(OC)cc3)C(=O)[C@@H]2CC(=O)Nc2ccccc2)cc1,n,x,x,x,13µM,u
Nc1c(C(=O)c2ccc(Cl)cc2)sc2nc3c(cc12)CCC3,n,u,u,u,n,n
COc1ccccc1C(=O)N(Cc1nc(-c2cccc(C)c2)no1)C(C)C,21µM,x,x,x,u,x
O=C(N[C@H](CO)c1ccccc1)[C@H]1O[C@@H](n2ccc(=O)[nH]c2=O)[C@H](O)[C@@H]1O,n,x,x,x,n,n
CC1CCC(C(C)C)C(OCC(O)CN2CCN(Cc3ccccc3)CC2)C1 (stereo unspecified),13µM,n,n,u,15µM,u
COc1cc(Nc2ncc3c(n2)CCN(Cc2cc(F)cc(F)c2)C3)cc(OC)c1,4.61µM,x,x,x,3.66µM,x
COc1ccccc1C(=O)Nc1nc2cc3c(cc2s1)OCCO3,5.8µM,u,u,u,5.8µM,n
O=C(CN(C(=O)c1csnn1)c1ccccc1F)NC1CCCCC1,n,n,n,n,n,n
O=C(Nc1ccc(N2CCN(C(=O)c3ccco3)CC2)c(Cl)c1)c1c(F)c(F)c(F)c(F)c1F,15µM,n,u,18µM,18µM,-90
CC(C(=O)O)c1ccc(/C=C2\CCCCC2=O)cc1 (stereo unspecified),n,x,x,x,n,x
Cc1ccc(N2CCN(C(=O)C3CCC(=O)N(Cc4ccc(Cl)cc4)C3)CC2)c(C)c1 (stereo unspecified),18.4µM,u,n,n,18.4µM,n
CC(NC(=S)NCCc1ccccc1)C(c1cccs1)N1CCN(Cc2ccccc2)CC1 (stereo unspecified),16µM,5µM,u,u,u,n
CCOc1ccc(C2CC(c3c(O)n(C4CCCCC4)c(=O)[nH]c3=O)=Nc3ccccc3S2)cc1 (stereo unspecified),n,x,x,x,n,x
Cc1cn([C@H]2C[C@H](O)[C@@H](CNCc3cccc(OC4CCCC4)c3)O2)c(=O)[nH]c1=O,n,x,x,x,n,n
CN(C)c1cc[n+](CC(=O)Nc2c(Cl)cc(Cl)cc2Cl)cc1,7.3µM,u,u,u,6.5µM,n
Cc1ccc(C2=Nc3ccc(Br)cc3C(c3ccncc3)=NN2)cc1,u,n,n,u,n,-149
CCN(CC)/C(=N\S(=O)(=O)c1ccccc1C)c1ccccc1,n,n,n,n,n,n
Cc1ccc([N+](=O)[O-])cc1CN1CCN(c2ncc(Cc3ccccc3)cn2)CC1,u,x,x,x,u,n
CN(CC(=O)Nc1cc(S(=O)(=O)N2CCCCCC2)ccc1Cl)Cc1ccc2c(c1)OCO2,16µM,x,x,u,u,n
SMILES,DT40 TDP1 CPT,RORg inh,Gal4-VP16 FLuc,ELG1 DNA repair,TDP1 cell noCPT,IL1B secr inh
Cc1ccc(CNC(=O)Cn2ncc3c([nH]c4ccc(C)cc43)c2=O)cc1,n,x,x,x,n,x
O=C1c2oc3ccccc3c(=O)c2C(c2cccc(O)c2)N1Cc1ccc(F)cc1 (stereo unspecified),u,x,x,x,21µM,x
c1ccc(CNCCNCc2ccccc2)cc1,n,n,n,x,n,x
C[C@@H]1CN([C@@H](C)CO)C(=O)CCCn2nncc2CO[C@H]1CN(C)Cc1ccccc1C(F)(F)F,18µM,x,x,x,u,n
Cc1cccc2c1N(CCOc1ccc(C(C)(C)C)cc1)C(=O)C2=O,2.91µM,n,u,u,4.11µM,n
C#CCOCCOCCOCCNc1nc(N2CCN(C(=O)CCCCCCCCCCNC(=O)[C@@H](CCC(=O)O)n3cc(CCCCCN)nn3)CC2)nc(N2CCN(C(=O)CCCCCCCCCCNC(=O)[C@H](CO)n3cc(CCCSC)nn3)CC2)n1,13µM,x,x,n,n,-55.8
COc1cccc(CN(C(=O)c2cccc(C)c2)C2CCS(=O)(=O)C2)c1 (stereo unspecified),n,x,x,x,n,x
CCN(CC)S(=O)(=O)c1cc(NC(=O)C(C)N2CCN(c3ccccn3)CC2)ccc1C (stereo unspecified),18µM,n,n,21µM,15µM,n
Cc1ccc(-n2c(C)n[nH]c2=S)cc1,n,11µM,u,n,n,n
COc1ccc(-c2cc3nc(C)c(CCC(=O)NC(C)c4ccccc4)c(C)n3n2)c(OC)c1 (stereo unspecified),n,x,x,x,u,x
COC(=O)c1ccc(/C=N\NC(=O)CC(=O)NCCc2ccccc2)cc1,n,n,n,n,13µM,n
CCOc1ccc(NC(=O)C2CCN(C(=O)NCc3ccccc3)CC2)cc1,n,n,n,n,n,n
N#Cc1cccc(NC(=O)N2CC3(CCN(C(=O)c4cnccn4)CC3)C2)c1,n,n,n,x,n,x
CN(CC(=O)Nc1cccc(F)c1)C(=O)c1ccc(OCc2cn3ccccc3n2)cc1,u,x,x,u,14.6µM,n
COc1cccc(NC(=S)N2CCc3cc(OC)c(OC)cc3C2)c1,n,n,n,n,u,n
Fc1ccc(Nc2nnc(-c3ccncc3)s2)cc1Cl,n,x,x,x,n,n
COc1ccc(-c2cn3ccccc3n2)cc1[N+](=O)[O-],n,u,n,u,n,n
C=CCn1c(-c2ccc(C)cc2)nc2ccccc21,15µM,u,n,u,21µM,n
O=C(N/N=C/c1cc2c(cc1Cl)OCO2)c1ccc2c(c1)OCCO2,n,n,n,u,u,-58.4
CN1/C(=C\C(=O)C[n+]2cccc(Br)c2)C(C)(C)c2ccccc21,4.6µM,n,13µM,u,5.8µM,n

# Compound activity: PubChem BioAssay, National Center for Advancing Translational Sciences (NCATS)
